Reference: PubChem BioAssay
Records with an inconclusive call do not appear. Activity calls are given as the source filed them.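 How the source made its calls, unless noted: active means viability at or under a set limit in both replicates, limit being median viability minus 3 SD (cut at about 48% in these data, passing the limit was not always enough); inconclusive means at or under the limit in just one replicate; inactive means at or above the limit in both replicates.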

How the values were obtained:
[1] = reducers of endogenous Her2 protein level, primary screen, SKBR3 breast tumor cells, AlphaScreen, ATP viability (AID 461;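 active means Her2 level under about 52% in both replicate screens, with viability over 70% of control, limit read from the data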;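 on Her2 level: lower value means less Her2 protein in the cells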;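 on viability: percent of carrier control wells set as 100% viability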); conditions: 18-24 h, measured here: SKBR3 viability, ATP luminescence, at 10 µM
[2] = molecular target: Receptor tyrosine-protein kinase erbB-2 (Homo sapiens) (UniProt P04626); test: as above; conditions: 18-24 h, at 10 µM, stronger effect = lower value
Chain of Receptor tyrosine-protein kinase erbB-2 (Homo sapiens) (P04626 whole entry, looked up): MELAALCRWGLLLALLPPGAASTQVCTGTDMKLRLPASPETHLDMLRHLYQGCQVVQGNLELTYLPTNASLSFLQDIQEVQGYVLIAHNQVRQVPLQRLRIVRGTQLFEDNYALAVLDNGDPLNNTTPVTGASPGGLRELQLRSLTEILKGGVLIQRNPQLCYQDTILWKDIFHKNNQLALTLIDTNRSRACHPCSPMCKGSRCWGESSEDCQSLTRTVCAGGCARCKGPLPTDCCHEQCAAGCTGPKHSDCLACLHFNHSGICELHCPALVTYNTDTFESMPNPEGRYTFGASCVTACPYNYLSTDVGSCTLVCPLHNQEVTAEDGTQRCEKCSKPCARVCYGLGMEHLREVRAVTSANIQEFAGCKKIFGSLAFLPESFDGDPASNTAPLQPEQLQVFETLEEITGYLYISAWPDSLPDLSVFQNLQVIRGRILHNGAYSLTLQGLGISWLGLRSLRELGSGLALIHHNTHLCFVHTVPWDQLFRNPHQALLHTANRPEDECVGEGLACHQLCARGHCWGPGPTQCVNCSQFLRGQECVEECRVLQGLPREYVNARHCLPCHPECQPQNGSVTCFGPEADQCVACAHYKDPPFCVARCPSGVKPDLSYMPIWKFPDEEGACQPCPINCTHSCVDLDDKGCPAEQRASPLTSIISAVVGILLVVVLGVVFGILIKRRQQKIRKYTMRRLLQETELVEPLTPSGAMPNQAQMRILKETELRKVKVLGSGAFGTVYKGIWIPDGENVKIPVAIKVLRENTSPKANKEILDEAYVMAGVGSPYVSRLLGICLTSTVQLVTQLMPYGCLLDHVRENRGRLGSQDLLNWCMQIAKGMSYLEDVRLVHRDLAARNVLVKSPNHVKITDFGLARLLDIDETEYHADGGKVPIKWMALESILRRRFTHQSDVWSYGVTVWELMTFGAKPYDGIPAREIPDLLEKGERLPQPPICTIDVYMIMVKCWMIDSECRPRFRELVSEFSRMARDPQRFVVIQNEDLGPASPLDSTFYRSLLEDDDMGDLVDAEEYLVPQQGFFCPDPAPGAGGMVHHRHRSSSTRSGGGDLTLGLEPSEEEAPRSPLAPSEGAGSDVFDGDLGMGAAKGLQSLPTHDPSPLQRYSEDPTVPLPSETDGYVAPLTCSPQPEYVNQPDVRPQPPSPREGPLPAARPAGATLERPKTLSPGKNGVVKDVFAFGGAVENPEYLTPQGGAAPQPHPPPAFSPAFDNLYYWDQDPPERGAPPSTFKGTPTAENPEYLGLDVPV

[3] = SK-BR-3 cell growth inhibitors, pilot screen, 24 h, human (AID 572;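 active means viability at or below 10% of carrier control in both of two separate runs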;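 further: compound exposure lasted between 18 and 24 h rather than exactly 24 h; 100% = carrier-treated control wells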); conditions: SK-BR-3 viability, CellTiter-Glo luminescence, at 10 µM, stronger effect = lower value
[4] = HUVEC growth inhibition – cell-based, human, primary screen (AID 575;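 active means viability at or below 30% in both replicate assays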;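 further: 100% = median of untreated cell wells with 0.1% DMSO on each plate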); conditions: HUVEC proliferation, CellTiter-Glo luminescence, 72 h; at 10 µM; stronger effect = lower value
[5] = growth inhibitors of H69AR lung tumor, primary screen, human, duplicate replicates (AID 580); conditions: H69AR lung tumor cells viability, ATP luminescence, 72 h; at 10 µM; stronger effect = lower value;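 further: 100% = mean luminescence of untreated wells and 0% = no signal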
[6] = reversal of MRP1-mediated doxorubicin resistance, pilot screen, H69AR cells, doxorubicin co-treatment (AID 601;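 active means viability loss from added drug above about 55%, and viability with drug at most 40%, in both replicates, limit read from the data, passing the limit was not always enough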); conditions: CellTiter-Glo, 72 h, at 10 µM; for differential viability (reversal): stronger effect = higher value
[7] = 384-well plate pilot, post-Golgi transport modulator project, inhibition of yeast transport mutant growth (AID 636; in the data active means inhibition above about 31%); conditions: absorbance 615 nm, about 18 h, stronger effect = higher value
[8] = growth suppression of yeast trafficking mutant, preliminary HTS, modulators of trafficking downstream of Golgi apparatus project, 1536-format plate, OD 615 nm (AID 637; in the data active means inhibition above about 30%); conditions: yeast transport mutant growth, absorbance 615 nm, 18 h; stronger effect = higher value
[9] = OD615 S. cerevisiae growth inhibition, permissive medium, pilot counter-assay, permissive growth control for S. cerevisiae lifespan shortening project (AID 705;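 active means growth inhibition above 25% in both replicates, a cutoff set 3 SD above the mean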); conditions: OD615, 24 h, at 10 µM, stronger effect = higher value
[10] = Restrictive medium S. cerevisiae growth inhibition, OD615, pilot screen of yeast lifespan reduction project, restrictive growth control (AID 706;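 active means growth inhibition above a set limit, 3 SD over mean compound inhibition, in both replicates, cut at about 43% in these data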;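 further: modified DeaD lifespan yeast strain shifted to restrictive glucose medium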); conditions: OD615, 48 h, at 10 µM, stronger effect = higher value
[11] = viability gain of MRP-1-high H69AR cells under doxorubicin, pilot screen, MRP-1 activator project, CellTiter-Glo, duplicate (AID 807;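 active means viability increase at or above a cutoff of the median across tested compounds plus 3 SD, cut at about 8.5% in these data, passing the limit was not always enough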;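 further: compound pretreatment 18-22 h then 72 h combined with doxorubicin; 0% = doxorubicin alone and 100% = vehicle without doxorubicin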); conditions: H69AR viability with doxorubicin, CellTiter-Glo luminescence; at 10 µM; stronger effect = higher value
[12] = growth suppression of beta-catenin knockout HCT116, pilot screen, human colon tumor cells (AID 823;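 active means cell viability at or below a set limit in both duplicate runs, the limit being the all-compound median minus 4 SD, cut at about 23% in these data, passing the limit was not always enough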;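 further: 0% = wells killed by 20 µM Hyamine and 100% = untreated DMSO cell wells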); conditions: CellTiter-Glo, 60 h, at 10 µM, stronger effect = lower value
[13] = growth suppression of PTEN-deleted HCT116, pilot screen, cell-based, HCT116 clonal line, CellTiter-Glo (AID 824;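 active means viability at or below 27.92% in each of two runs, the all-compound median minus 4 SD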;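 further: 0% = 20 µM Hyamine control and 100% = vehicle cell control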); conditions: 60 h, at 10 µM, stronger effect = lower value
[14] = inhibitors of the yeast RAM network, pilot screen, dse1pr::URA3 reporter, 5-FOA selection (AID 869;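 active means inhibition over a set limit, the all-compound mean plus 3 SD, in both replicate runs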;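 further: 0% = DMSO wells with no growth and 100% = 10 µM 1-NA-PP1 with full growth; RAM network block rescues cells from 5-FOA so hits raise OD615 growth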); conditions: S. cerevisiae dse1pr::URA3 5-FOA growth, OD615, 2 d; at 10 µM; stronger effect = higher value; strain carries analog-sensitive mutant Cbk1 kinase
[15] = RAM signaling pathway blockade in yeast – S. cerevisiae, Pdr1DBD-CYC8 efflux-inhibited sensitized strain, primary screen (AID 1298;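 active means RAM network inhibition above 8.4% in each of two replicates, 3 SD over the compound average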;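 further: 0% = DMSO untreated cells without growth and 100% = 10 µM 1-NA-PP1 full growth; higher means more yeast growth rescued from 5-FOA killing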); conditions: S. cerevisiae cbk1-as DSE1-URA3 strain, 5-FOA growth OD615, 2 d; at 50 µM; stronger effect = higher value
[16] = H69AR cells + 2 uM doxorubicin, measured here: viability with 2 uM doxorubicin, stronger effect = lower value
[17] = H69AR cells, compound alone cytotoxicity

SMILES | viability [1] | Her2 level [2] | viability [3] | viability [4] | viability [5] | differential viability (reversal) ([6]; H69AR cells + 2 uM doxorubicin) | viability [6, 16] | viability [6, 17] | inhibition [7] | inhibition [8] | growth inhibition [9] | growth inhibition [10] | viability increase [11] | viability [12] | viability [13] | inhibition [14] | RAM network inhibition [15]
Cc1noc(/C=C/N(C)C)c1S(=O)(=O)N1CCCC(C(=O)N2CCc3ccccc32)C1 (stereo not drawn) | 104% | 99% (inactive) | 104% (inactive) | 86.3% (inactive) | 89.2% (inactive) | -5.5% (inactive) | 94.7% | 89.2% | -5.2% (inactive) | -0.33% (inactive) | 5.67% (inactive) | -0.63% (inactive) | -0.98% (inactive) | 103% (inactive) | 109% (inactive) | 1.35% (inactive) | 4.08% (inactive)
CC1(C)CC(=O)c2cnc(NC(=O)CCc3ccccc3)nc2C1 | 93% | 82% (inactive) | 93% (inactive) | 112% (inactive) | 90.2% (inactive) | 0.98% (inactive) | 89.2% | 90.2% | -0.65% (inactive) | -4.5% (inactive) | -7.5% (inactive) | -11.6% (inactive) | 1.81% (inactive) | 97.6% (inactive) | 101% (inactive) | 1.27% (inactive) | 6.48% (inactive)
COc1ccc(N2C(=O)CCC(C(=O)N3CCCCC3)C2c2ccc(OC)c(OC)c2)cc1 (stereo not drawn) | 100% | 90.5% (inactive) | 100% (inactive) | 92.3% (inactive) | 95.4% (inactive) | 2.14% (inactive) | 93.2% | 95.4% | -6.67% (inactive) | -1.11% (inactive) | -0.77% (inactive) | -8.71% (inactive) | 0.42% (inactive) | 105% (inactive) | 98.2% (inactive) | 0.405% (inactive) | 2.24% (inactive)
O=C(OCn1nnc2ccccc2c1=O)c1cc2ccccc2o1 | 88% | 106% (inactive) | 88% (inactive) | 94.6% (inactive) | 91.7% (inactive) | -23.7% (inactive) | 115% | 91.7% | -5.47% (inactive) | -8.5% (inactive) | 3.37% (inactive) | -2.58% (inactive) | 1.18% (inactive) | 99.5% (inactive) | 104% (inactive) | 3.96% (inactive) | 7.11% (inactive)
O=C(CSc1nnc(Cn2c(=O)sc3ccccc32)n1-c1ccccc1)NCC1CCCO1 (stereo not drawn) | 80.5% | 108% (inactive) | 80.5% (inactive) | 82.3% (inactive) | 99.8% (inactive) | 12.6% (inactive) | 87.2% | 99.8% | -1.92% (inactive) | 0.83% (inactive) | -4.79% (inactive) | 10.2% (inactive) | -2.08% (inactive) | 99.1% (inactive) | 98.6% (inactive) | 1.41% (inactive) | 0.47% (inactive)
O=C(Cn1ncc2c1-c1ccccc1OC2)N1CCN(c2ccccn2)CC1 | 91.5% | 108% (inactive) | 91.5% (inactive) | 101% (inactive) | 89.7% (inactive) | 4.26% (inactive) | 85.5% | 89.7% | -2.05% (inactive) | 0.67% (inactive) | -9.33% (inactive) | -14.6% (inactive) | -1.13% (inactive) | 99.9% (inactive) | 92.7% (inactive) | 0.525% (inactive) | 3.36% (inactive)
CCC(C)C(=O)Nc1nc2c(s1)C(=O)CC(C)(C)C2 (stereo not drawn) | 120% | 106% (inactive) | 120% (inactive) | 97.1% (inactive) | 89.5% (inactive) | 1.27% (inactive) | 88.3% | 89.5% | -6.27% (inactive) | -0.67% (inactive) | -16.6% (inactive) | -8.86% (inactive) | 0.25% (inactive) | 107% (inactive) | 97.5% (inactive) | 2.1% (inactive) | 1.9% (inactive)
Cc1cc(NS(=O)(=O)c2ccc(NC(=O)COc3ccccc3C(C)C)cc2)no1 | 98% | 90.5% (inactive) | 98% (inactive) | 80.9% (inactive) | 88.9% (inactive) | 1.26% (inactive) | 87.6% | 88.9% | -5.2% (inactive) | -3.33% (inactive) | -12% (inactive) | -18.1% (inactive) | -1.38% (inactive) | 93.6% (inactive) | 83.4% (inactive) | 2.17% (inactive) | 4.16% (inactive)
CN(C)C(=O)N1CCN(C(=O)c2ccco2)CC1 | 116% | 114% (inactive) | 116% (inactive) | 94.6% (inactive) | 101% (inactive) | 6.83% (inactive) | 94.6% | 101% | 2.4% (inactive) | -3.83% (inactive) | 1.14% (inactive) | 8.06% (inactive) | -1.78% (inactive) | 102% (inactive) | 99.5% (inactive) | 2.13% (inactive) | 0.72% (inactive)
